What all share (test): NCI-60 one-dose screen, 48 h (100 = growth as untreated, 0 = no growth, -100 = all killed)
Test [1] concerns HCT-15 colon. The conditions noted are these: 10 µM unless noted.
Test [2] relates to HT29 colon. The conditions noted are these: 10 µM unless noted.
Test [3] concerns SNB-75 CNS. The conditions noted are these: 10 µM unless noted.
Test [4] concerns SNB-19 CNS. Particulars: 10 µM unless noted.
The test system of test [5] is U251 CNS. Particulars: 10 µM unless noted.
Test [6] has as its system PC-3 prostate. The conditions noted are these: 10 µM unless noted.
In test [7] the test system is SK-MEL-5 melanoma. The conditions noted are these: 10 µM unless noted.
Test [8] relates to UACC-62 melanoma. Particulars: 10 µM unless noted.
Test [9] relates to LOX IMVI melanoma. Particulars: 10 µM unless noted.
Test [10] concerns SK-MEL-28 melanoma. Particulars: 10 µM unless noted.
Test [11] relates to SK-MEL-2 melanoma. Particulars: 10 µM unless noted.
Test [12] relates to SN12C renal. Particulars: 10 µM unless noted.
Test [13] has as its system UO-31 renal. The conditions noted are these: 10 µM unless noted.
In test [14] the test system is TK-10 renal. The conditions noted are these: 10 µM unless noted.
Test [15] deals with ACHN renal. Particulars: 10 µM unless noted.
For test [16], the system named is A498 renal. Particulars: 10 µM unless noted.
The subject of test [17] is CCRF-CEM leukemia. Particulars: 10 µM.
Test [18] has as its system MOLT-4 leukemia. Particulars: 10 µM unless noted.
Test [19] deals with CAKI-1 renal. Particulars: 10 µM unless noted.
The test system of test [20] is EKVX NSCLC. Particulars: 10 µM.

Among the data in PubChem BioAssay (NCI) are growth values, retold here.

About 83,000 compounds went through this panel and 20% of them were active in at least one assay; those are over-represented in the sample as a whole.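 Results are percent growth after 48 hours of single-concentration exposure. 100 means growth as in untreated cells, lower positive values show inhibition; negative values down to -100 show cell death.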 Unmarked numbers belong to inactive results. The source made the active and inactive calls. How the source made its calls: active means growth percent below 10; inactive means the rest.

Consider `CC(Br)c1nc2ccccc2cc1C(N)=O` (stereo not drawn), for which the growth is 98.9% in test [1]; 105% in test [2]; 88.3% in [3]; 105% in test [4]; 97.9% in [5]; 103% in [6]. For the same compound, the growth is 104% in [7]; 93.7% in [8]; 85.6% in test [9]; 107% in test [10]; 110% in [11]; 90.5% in test [12]. Besides, the growth in [13] is 92.6%; in test [14], 96.8%; in [15], 109%; in [16] it was 94.7%; in [17] it was 84.5%; in test [18] it was 86.4%.

Turning to `BrCCCOc1ccc(Oc2ccc(OCCCBr)cc2)cc1`, the growth in [1] is 93.3%; in test [2], 107%; in test [3] it was 86.6%; in [4], 92.5%; in [5], 88.1%; in [6], 101%. Further, the growth in [7] was 97%; in test [8], 94.5%; in [9], 50.5%; in test [10] it was 99%; in [11] it was 97.4%; in [12] it was 95.3%. Moreover, the growth in test [13] is 105%; in test [14] it was 108%; in test [19], 112%; in test [16], 99.4%; in [18], 96.4%.

With `COc1ccc(C(=O)NCCNc2nccc(-c3c(-c4ccc(F)cc4)nc4sccn34)n2)cc1`, the growth in [1] was 36.6%; in [2] it was 14.6%; in test [3] it was 50.9%; in [4], 61.9%; in test [5], 55.4%; in test [6], 49.5%. Moreover, the growth in test [7] is 38.1%; in [8], 47.4%; in test [9], 43.3%; in test [10], 76.7%; in test [20] it was 66.8%; in [12], 70%. Moreover, the growth is 34.3% in test [13]; 29.1% in test [14]; 29.2% in [15]; 43.6% in [19]; 56.1% in test [16]; 48.1% in test [17]. The growth in test [18] is 59.8%.

As to `NC(CSC(c1ccccc1)(c1ccccc1)c1ccccc1)C(=O)NCC(=O)O` (stereo not drawn), the growth in test [1] was 73.2%; in [2], 101%; in test [3] it was 76.1%; in test [4], 85.7%; in [5] it was 38.3%; in [6] it was 81.9%. For the same compound, the growth was 44.3% in [7]; 62.5% in test [8]; 81.4% in test [9]; 63.3% in [10]; 38.3% in test [11]; 70.7% in test [12]. In addition, the growth in [13] is 84.4%; in test [14], 98.8%; in test [15], 88.4%; in [16], 65%; in test [17] it was 53.5%; in test [18] it was 83.7%.

Turning to `CCCCN(CCCC)c1ccc(C(=O)O)cc1`, the growth was 97.3% in test [1]; 108% in test [2]; 83.2% in test [3]; 84.8% in test [4]; 100% in [5]; 102% in [6]. Further, the growth is 100% in test [7]; 103% in test [8]; 99.4% in test [9]; 107% in test [10]; 83.5% in test [11]; 97.9% in test [12]. Also, the growth in [13] is 82.9%; in [14], 86.3%; in test [16], 98.2%; in test [18] it was 99%.

Regarding `O=c1c2c(c3ccccc3n1-c1ccccc1)NC(=S)NC2c1ccc(Cl)cc1` (stereo not drawn), the growth in test [1] is 28.6%; in test [2], 41.5%; in test [3] it was 41%; in test [4], 39.7%; in [5], 32.4%; in test [6] it was -4.33% (active). Besides, the growth in test [7] was 1.08% (active); in [8], 22.4%; in test [9], 8.65% (active); in test [10], 48.2%; in [20] it was 20%; in [12], 50.1%. Also, the growth is 47.6% in test [13]; 10.8% in test [14]; 52.7% in test [15]; 33.2% in test [19]; 50.6% in [16]; 7.43% (active) in test [17]. Besides, the growth in [18] was 25.4%.

For `O=C(O)COc1ccc([N+](=O)[O-])cc1Cl`, the growth is 94.1% in test [1]; 113% in test [2]; 94.3% in test [3]; 107% in [4]; 96.5% in test [5]; 97.6% in test [6]. Further, the growth in test [7] is 106%; in test [8] it was 111%; in [9], 100%; in test [10], 104%; in [11], 107%; in test [12], 88.7%. The growth in [13] is 105%; in [14], 103%; in test [15], 102%; in test [16] it was 115%; in test [17], 88.8%; in test [18], 99.2%.

`CCCCS(=O)(=O)c1cc(Nc2ccc(O)c3c2C(=O)c2ccccc2C3=O)ccc1C`: the growth in test [1] is 66.8%; in [2] it was 51.5%; in test [3], 106%; in [4], 66.7%; in test [5] it was 80.7%; in test [6] it was 80.7%. Besides, the growth was -13.5% (active) in test [7]; 32.8% in test [8]; 51.5% in [9]; 71.5% in test [10]; 92.5% in test [11]; 71.5% in test [12]. The growth in test [13] is 54.8%; in test [14], 116%; in [15], 92.2%; in [16], 126%; in test [17] it was 59.7%; in test [18], 61.2%.
